# Reference: PubChem BioAssay (NCI)
# The panel holds about 83,000 compounds, 20% with a hit somewhere; the sample as a whole holds those more often.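 Negative percent growth values reflect cell death: -40 means 40% of the cells present at the start died, and -100 means all died.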 Unmarked numbers belong to inactive results. Activity calls are given as the source filed them.
# Test system: TK-10 renal
# Assay: NCI-60 one-dose screen, 48 h (100 = growth as untreated, 0 = no growth, -100 = all killed)
# Conditions: 10 µM unless noted
# Protocol: Growth inhibition of the TK-10 human tumor cell line is measured as a screen for anti-cancer activity. Cells are grown in 96 well plates and exposed to the test compound for 48 hours. Compounds are tested at a single concentration, which is 10^-5 M for most compounds. The reported endpoint is percent growth (GI% or GIPRCNT), where numbers from 0 - 100% represent growth inhibition, and numbers from -100% - 0 represent cell death. For example, a value of 40 represents 60% growth inhibition. A value of 0 means no net growth occurred over the course of the experiment. A value of -40 indicates 40% of cells at the beginning of the experiment died by the end of the experiment. A value of -100 means all cells are dead at the end of the experiment.
# NCI-60 Human Tumor Cell Lines Screen was performed using the standard one-dose NCI protocol, which is described in more detail at https://dtp.cancer.gov/discovery_development/nci-60/default.htm.
# Compounds with GIPRCNT values below 10 were considered active. Activity score was based on GIPRCNT using the following formula: […]
# Score is 0 for GIPRCNT values of 100 or above, 50 for GIPRCNT values of 0, and 100 for GIPRCNT values of -100.
row,SMILES,growth
1,COc1ccc2nc3cc(Cl)ccc3c(N3CCN(c4ccnc(N5CCN(C)CC5)n4)CC3)c2c1,8.16% (active)
2,C/C(=C(/c1ccc(O)cc1)c1ccc(OCCN2CCCC2)cc1)c1ccccc1,79.6%
3,CN1CCN(Cc2ccc(NC(=O)c3[nH]ncc3Nc3ccnc4ccsc34)cc2)CC1,58.6%
4,C#Cc1nc2ccccc2c(=O)[nH]1,-42.3% (active)
5,O=[N+]([O-])c1cccc(-c2nc3sccn3c2-c2ccnc(NCCCNS(=O)(=O)c3ccc(F)cc3)n2)c1,44.6%
6,O=C1C=CC(Nc2ccccc2[N+](=O)[O-])C1Nc1ccccc1[N+](=O)[O-] (stereo not given),-45.3% (active)
7,COc1ccccc1/C=C(/C(=O)c1ccccc1)c1ccccc1,119%
8,Nc1cccc(NC(=O)C(=O)Nc2cccc(N)c2)c1,122%
9,CN(C)c1ccc(/C=C(\C#N)c2nc3ccccc3s2)cc1,121%
10,CCOc1ccc(Nc2nc(-c3c(C)nc4ncccn34)cs2)cc1,54.1%
11,O=C(O)c1ccc(=O)[nH]n1,117%
12,COc1cccc(NC(=O)c2sc3nc4c(cc3c2N)CN(Cc2ccccc2)CC4)c1,79.7%
13,c1ccc(-c2nc(N3CCOCC3)c3c4c(sc3n2)CCCCC4)nc1,45.1%
14,Cc1ccc2c(c1)C(=O)c1c-2c(OCCCN(C)C)nc2ccccc12,37.2%
15,COc1cc(/C=C2\CN(C(=O)CCN3CCC(=NO)CC3)C/C(=C\c3cc(OC)c(OC)c(OC)c3)C2=O)cc(OC)c1OC,-69.2% (active)
16,O=C1C=CC(=O)N1c1ccc(Cc2ccc(N3C(=O)C=CC3=O)cc2)cc1,92.4%
17,CC/C=C\C[C@H](F)C/C=C1/C(=O)C=C[C@@H]1C/C=C\CCCC(=O)O,128%
18,CCCCCCCCCC(=O)Oc1ccc(/C(=C(/C)c2ccccc2)c2ccc(OCCN3CCCC3)cc2)cc1,43%
19,CCN(CC)Cc1cc(Nc2c3ccccc3nc3cc(Cl)ccc23)ccc1O,-65.6% (active)
20,COc1ccc(C2c3ccc4ccccc4c3Oc3ncnc(N)c32)cc1 (stereo not given),113%

row,SMILES,growth
1,COc1cc(/C=N\NC(=O)CN2CCN(c3cc4c(cc3F)c(=O)c(C(=O)N/N=C/c3ccc(O)c(OC)c3)cn4C3CC3)CC2)ccc1O,91.7%
2,Nc1cc2ccncc2c2ccccc12,80.6%
3,CN1Cc2c(cc(CN3CCCCC3)n2C)C(c2ccc(Br)cc2)C1 (stereo not given),92.3%
4,N#CC1=C(N)Oc2c(ccc3ccccc23)C1c1cccs1 (stereo not given),77.6%
5,C(=N\Nc1ccccn1)/c1ccccn1,17.5%
6,COc1cc(C2CC(=O)c3c(C)nn(-c4nc5ccccc5[nH]4)c3C2)cc(OC)c1OC (stereo not given),45.3%
7,N#Cc1ccc(NC(=O)Nc2ccc(Cc3ccc(NC(=O)Nc4ccc(C#N)cc4)cc3)cc2)cc1,48.1%
8,COc1cc2nc3cc([N+](=O)[O-])ccc3c(NCCCNCC(C)(C)O)c2cc1OC,-31.7% (active)
9,CS(=O)(=O)c1ccc(-c2cnc3ccc(-c4cccc(S(C)(=O)=O)c4)nn23)cc1,40%
10,COC(=O)[C@@H]1CC[C@]2(C)[C@H](CC[C@@H]3O[C@@]32C)[C@@]1(C)CC(=O)c1ccoc1,84%
11,CCCCCCCCCCCCCC1=NCCN1CCO,123%
12,O=C(O)c1cn(C2CC2)c2cc(N3CCN(Cc4nc5c(cnn5-c5ccc([N+](=O)[O-])cc5)c(=O)[nH]4)CC3)c(F)cc2c1=O,122%
13,CSc1ccc(N=C=C(c2ccccc2)c2ccccc2)cc1,99.6%
14,CCOC(=O)c1cnc2cc(Cl)c(F)cc2c1Nc1cccc(NS(C)(=O)=O)c1,124%
15,Cc1ccc(SCN2CCN(c3cccc(Cl)c3)CC2)cc1,97.7%
16,CCCCNC(=O)NS(=O)(=O)c1ccc(N2N=C(c3cc(C)ccc3C)CC2c2cc(OC)c(OC)c(OC)c2)cc1 (stereo not given),74.5%
17,COc1cc(C2CC(=O)Nc3c2c(C)nn3-c2nc3ccccc3[nH]2)cc(OC)c1OC (stereo not given),109%
18,CC(=O)CC(C)(C)c1ccc(Cl)cc1,114%
19,CCN(CC)CC#CCOC(=O)[C@]1(C)CCC[C@@]2(C)[C@H]1CC(C=O)=C1C=C(C(C)C)CC[C@@H]12,77.1%
20,Cc1cc(Cl)ccc1Nc1nc(C(F)(F)F)ccc1C(=O)N/N=C/c1ccc(F)cc1,0.832% (active)
